Among all 69,000 compounds or so, about 8,600 (12%) showed an effect of 50% or more. This is one part of a sample in which strong results are shown more often than they occur.
Test system: Plasmodium berghei
Experiment: Screen against P. berghei liver stage (PbLuc), transformed with Luciferase, at 10uM
Assay type: functional, HepG2
Conditions: tested at 10 uM

Row | Compound | INHIBITION [%]
1 | Clc1ccc(CN(CCN2CCOCC2)Cc2cccnc2)c(Cl)c1 | -49.4
2 | CCN1CCN(C(=O)NCc2cc[nH]n2)CC1 | -29.7
3 | COCC1CN(c2ccc(Cl)cc2C#N)CCO1 (stereo unspecified) | 53.4
4 | CN(C)c1ncc2c(n1)C1(CCN(Cc3ccccc3F)C1)COC2 (stereo unspecified) | 23.6
5 | CCn1c(C2CCCNC2)nn(CCn2cncn2)c1=O (stereo unspecified) | -7.13
6 | COc1cc(CNCC(O)c2ccccc2F)cc2c1OCO2 (stereo unspecified) | -9.37
7 | O=C(N[C@@H]1CN(Cc2ccoc2)[C@@H]2CCCO[C@@H]21)C1CC1 | 11.2
8 | Cn1cc(C(=O)N2CCC(c3ncc[nH]3)CC2)cn1 | 14
9 | Cc1nc2ccc(CN3CC4(CCOC4)CCC3=O)cc2[nH]1 (stereo unspecified) | 67.4
10 | Fc1cnc(N2CCC3(CC2)CN(Cc2cccs2)CCO3)nc1 | 60.3
11 | Cc1ccc(CN(C)c2nccc(-c3cn(C)nc3C)n2)o1 | 50.7
12 | CC(CNC(=O)OC(C)(C)C)N(C)C(=O)COc1ccccc1C#N (stereo unspecified) | 15.9
13 | Cc1ccc(OCCCNC(=O)C(C)Sc2nncn2C)cc1 (stereo unspecified) | 50.8
14 | Cc1cc(C)cc(OCCNC(=O)C(C)Sc2nncn2C)c1 (stereo unspecified) | 53.6
15 | Cc1nn(C)cc1-c1ccnc(N(C)Cc2ccon2)n1 | 49.6
16 | COc1ccc(Cc2nnc(NC(=O)C3CC34CCC4)s2)cc1OC (stereo unspecified) | 17.75
17 | O=C(COc1coc(CN2CCOCC2)cc1=O)Nc1ccccc1F | -0.532
18 | COCCn1cc(CC(=O)Nc2nc3c(s2)CCC3)c2ccccc21 | -51.3
19 | CN1CCN(C[C@@H]2CN(C3Cc4ccccc4C3)C[C@@H]2CO)CC1 | 8.51
20 | Fc1cccc(-c2nc(CN3CCCC3Cn3cccn3)co2)c1 (stereo unspecified) | -14.6
21 | Cc1nccn1CCC1CCN(C(=O)C2CC3(CCNCC3)CN2)CC1 (stereo unspecified) | 33.9
22 | CC(=O)N1CC[C@H]2OCC[C@@]2(C(=O)NCc2cnc(C)cn2)C1 | 42.1
23 | CC(=O)N1CCC(NC(=O)Cc2csc(C(C)(C)C)n2)CC1 | 5.91

Row | Compound | INHIBITION [%]
24 | COc1cc(CNCC(O)c2ccccc2)cc2c1OCO2 (stereo unspecified) | -54.6
25 | Cn1c(C(=O)NC2CC2)nc2c1CCN(c1ncccn1)C2 | 21.6
26 | Fc1ccc(-c2nc(CN3CCCC3Cn3cncn3)co2)cc1 (stereo unspecified) | 4.71
27 | COc1ccc(OC)c(-n2c(COC(C)C)n[nH]c2=O)c1 | 45.4
28 | Cn1cccc1C(=O)N1C[C@@H](OCc2ccncc2)[C@@H]2OCCC[C@@H]21 | 42.5
29 | CCc1cc(NC2CCC(N)CC2)n2nc(C)c(C)c2n1 (stereo unspecified) | 14.1
30 | Nc1ccnc(N2CCCC(CO)(Cc3cccc(Cl)c3)C2)n1 (stereo unspecified) | 44.9
31 | COc1ccccc1Oc1ncccc1CNC(=O)C1COC(=O)N1 (stereo unspecified) | 41.3
32 | CCOC1COC2(CCN(Cc3ccc4c(c3)OCO4)CC2)C1 (stereo unspecified) | 24.9
33 | O=C(CN1CCCC1=O)N1CCC(O)(Cn2ccc3ccncc32)CC1 | 7.52
34 | COc1ccc(C(=O)C2CCCN(Cc3ccc(C)o3)C2)c(OC)c1 (stereo unspecified) | 42.9
35 | Cc1nc(C2CCN(c3ccccc3)CC2)no1 | 32.8
36 | COc1ccc(C(=O)C2CCCN(CCc3ccccc3)C2)c(OC)c1 (stereo unspecified) | 71.3
37 | CN1CCc2c(C#N)c(NCc3ccccc3)n3cnnc3c2C1 | 24.2
38 | O=C1N(C2CCOCC2)CCCC12CCN(c1ncccc1Cl)C2 (stereo unspecified) | 12
39 | O=C(NCc1ccco1)N1CCC(n2ccc(C(F)(F)F)n2)CC1 | 57.7
40 | COCC1CN(C(=O)Nc2cc(Cl)ccc2F)CCO1 (stereo unspecified) | 8.13
41 | CN(CC(C)(C)O)C1CCCN(Cc2noc(C3CC3)n2)C1 (stereo unspecified) | 25.1
42 | CC(C)c1cc(C(=O)N[C@@H]2CC[C@@H](Oc3ccccc3)[C@@H]2O)on1 | -10.955
43 | Cc1ccc(N2CCC3(CN(Cc4cccs4)CCC3(F)F)C2)nn1 (stereo unspecified) | 61.3
44 | CCC(C(=O)Nc1ccc2nc(C)oc2c1)N1CCCC1=O (stereo unspecified) | 71.2
45 | Cc1cc(C)cc(OCCN(C)C(=O)NC(C)c2nncn2C)c1 (stereo unspecified) | 21.5
46 | Cc1nc(C2CCCNC2)cc(N2CCc3nc(N)sc3C2)n1 (stereo unspecified) | 53.6

Row | Compound | INHIBITION [%]
47 | Cc1cc(C2CCCN(Cc3noc(Cc4ccccc4)n3)C2)n[nH]1 (stereo unspecified) | -10.8
48 | COc1ccc(CNCc2cc(Br)c3c(c2)OCO3)cc1 | 74.7
49 | CN1CCc2c(C#N)c(NCCN3CCOCC3)n3cnnc3c2C1 | 35
50 | CCCS(=O)(=O)N1Cc2nccn2CC(Cn2cncn2)C1 (stereo unspecified) | -23.1
51 | Cc1cc(C)n(CC2CN(CCOc3ccccc3C#N)CCO2)n1 (stereo unspecified) | -10.6
52 | CCc1ncc(CNC2CC(=O)N(CCc3cccc(Cl)c3)C2)cn1 (stereo unspecified) | -11.5
53 | CN1CCc2c(C#N)c(NCc3ccco3)n3cnnc3c2C1 | 19.7
54 | COCC(NC(=O)c1cn(-c2cccc(Cl)c2F)nn1)C1CC1 (stereo unspecified) | 51.2
55 | Cn1cc(N2CCN(c3ccc(C#N)c(Cl)c3)CC2=O)cn1 | -11.6
56 | O=C(CCn1cncn1)NCC(c1ccco1)N1CCCCC1 (stereo unspecified) | 3.73
57 | CN1C(=O)CC(C(=O)O)C12CCN(Cc1ccc(Cl)cc1F)CC2 (stereo unspecified) | 7.84
58 | Cc1cccc(C2CCCN2Cc2nc(N)nc(N(C)C)n2)c1C (stereo unspecified) | 35.2
59 | Nc1ncc(CN2CCC(O)(c3ccccc3F)CC2)cn1 | 31.5
60 | O=C1CCC(C(=O)Nc2cnn(-c3ccccc3Cl)c2)N1 (stereo unspecified) | 19.7
61 | CCNC(=O)NCC1(CN2CCOCC2)CCCCC1 | 11.9
62 | CC(C)CCNC(=O)c1csc(NC2CC2)n1 | -70.8
63 | CC(Cn1ccnc1)NCc1cc(Br)c2c(c1)OCO2 (stereo unspecified) | -7.72
64 | CN(C)c1nc(N)nc(CN2CCCC(c3ccccc3)CC2)n1 (stereo unspecified) | 57.8
65 | NC(=O)NC(CC(=O)NCCc1cccc(F)c1)c1ccccc1 (stereo unspecified) | 20.5
66 | COC(=O)c1sccc1S(=O)(=O)N1CCC(Oc2cccnn2)CC1 | 21.6
67 | CCN(Cc1ccncc1)c1cc(C2CCN2C(C)=O)nc(C)n1 (stereo unspecified) | 19.775
68 | O=C(c1cccc(C(F)(F)F)c1)N1CC(=O)N(C2CCC2)CC(O)C1 (stereo unspecified) | 21.5
69 | CNCc1cn(C2CCN(C(=O)NCc3ccco3)CC2)nn1 | 71.2

Row | Compound | INHIBITION [%]
70 | CN1CCc2c(C#N)c(NCCCO)n3cnnc3c2C1 | 32.5
71 | CC(c1ccccc1Cl)N(C(=O)CSCC(N)=O)C1CC1 (stereo unspecified) | 30.4
72 | CN(C)C(C(=O)N1CCC(c2ncc[nH]2)CC1)c1ccc2c(c1)OCO2 (stereo unspecified) | 14.3
73 | O=C1NC(c2ccccc2)=N[C@@]12CC[C@@H]1CN(S(=O)(=O)C3CC3)C[C@@H]12 | 76.4
74 | O=C(CO)N1C[C@@H]2CC[C@H]1CN(C1Cc3ccccc3C1)C2 | 25.4
75 | O=C(NCCNc1ncccn1)C1CC(=O)N(Cc2ccccc2)C1 (stereo unspecified) | -24.2
76 | OCc1csc(N2CCCC(CO)(Cc3cccc(Cl)c3)C2)n1 (stereo unspecified) | -14.9
77 | CC(NC(=O)C1=NN(C)C(=O)CC1)c1ccc(Cl)cc1 (stereo unspecified) | 20.9
78 | O=C1CC(NCc2ncc[nH]2)CN1CCc1cccc(Cl)c1 (stereo unspecified) | 39.9
79 | O=C(O)c1ccccc1CN1CCOC(CCc2ccncn2)C1 (stereo unspecified) | 20.8
80 | CCN1CCC(NC(=O)Cc2csc(C(C)(C)C)n2)CC1 | 50.5
81 | Cc1ncsc1CCN(C)Cc1ccc(Br)o1 | 47.1
82 | Cc1cnn(CC(C)NCc2ccc(OCc3noc(C)n3)cc2)c1 (stereo unspecified) | -79.3
83 | Cc1cc(C(=O)NCC(F)(F)F)c2c(C3CCCN3)noc2n1 (stereo unspecified) | 30.8
84 | CN(C)C(CNC(=O)CCNC(=O)OCC(F)(F)F)c1ccsc1 (stereo unspecified) | 61.9
85 | O=C1NC(c2ccccc2)=N[C@@]12CC[C@@H]1CN(CC3CCOCC3)C[C@@H]12 | 2.74
86 | O=C(NCCNc1ncccn1)C1CC(=O)N(Cc2ccco2)C1 (stereo unspecified) | 2.3
87 | CCOc1cccc(CNC2CCCN(Cc3noc(C)n3)C2)c1 (stereo unspecified) | 47
88 | O=C(COCc1ccccc1)NCc1ccc(O)c(F)c1 | -7.93
89 | CCOC(=O)Cn1c(=O)c(OCC)nc2cnccc21 | 42.6
90 | CC1(C)CN(C(=O)Nc2ccc(Cn3cccn3)cc2)CCO1 | 49.9
91 | CNC(=O)C1CCN(c2cc(C3CCNCC3)nc(C)n2)C1 (stereo unspecified) | 26.4
92 | Cc1ncccc1NC(=O)c1nc2c(n1C)CCN(C(=O)C1CC1)C2 | 66.6

Row | Compound | INHIBITION [%]
93 | CC1COCCN1c1ncnc2sccc12 (stereo unspecified) | 49.1
94 | Cc1cnn(CCNCc2nc(COc3ccc(F)cc3)no2)c1 | 19.3
95 | Cn1cnc2c1C(COCC1CC1)CN(c1ncccn1)C2 (stereo unspecified) | -32
96 | CCc1nccn1C1CCCN(C(=O)c2ccc3nnc(C)n3c2)C1 (stereo unspecified) | -6.44
97 | O=C(NCC(F)F)c1ccc(S(=O)(=O)NCCc2c[nH]cn2)cc1 | 10.4
98 | O=C(c1ccccc1-c1nc[nH]n1)N1CCOC(C(F)(F)F)C1 (stereo unspecified) | 7.15
99 | CCCc1nc(C)c(CN2CC3(CCOC3)CCC2=O)s1 (stereo unspecified) | 33.7
100 | CN(C)c1nc(N)nc(CN2CCCC2c2cccs2)n1 (stereo unspecified) | 70
101 | CCC1CCCN(Cc2nc(N)c3ccccc3n2)C1 (stereo unspecified) | 36.75
102 | Cc1ccc(C(CNCc2ccncc2)N2CCOCC2)s1 (stereo unspecified) | -33.2
103 | CN(Cc1cnn(C)c1)C(=O)NC1CCC(O)CC1 (stereo unspecified) | 1.81
104 | Cc1noc(C2CCN(C(=O)c3ccc(NC4CC4)nc3)CC2)n1 | 59.7
105 | Cc1ncsc1CN1C[C@@H]2COC[C@]2(C(=O)NC(C)C)C1 | 18.6
106 | COc1ccc(C)cc1-n1c(COC(C)C)n[nH]c1=O | 72.3
107 | COc1ccc(C(=O)C2CCCN(Cc3cc(C)n[nH]3)C2)c(OC)c1 (stereo unspecified) | 68.5
108 | CC(=O)NCC(=O)N1CCOCC(Cc2ccc3c(ccn3C)c2)C1 (stereo unspecified) | -2.995
109 | Cc1ncsc1C(=O)N(C)Cc1ccsc1 | -23.955
110 | CC1(C)CN(C(=O)Nc2cc(C(F)(F)F)c[nH]c2=O)CCO1 | 4.97
111 | COCCCC1(C(=O)O)CCCN(Cc2ccccc2C)C1 (stereo unspecified) | 14.9

Reference: ChEMBL document CHEMBL4513216, “Probing the Open Global Health Chemical Diversity Library for Multistage-Active Starting Points for Next-Generation Antimalarials” (ACS Infect Dis, 2020)
